This is an account of results in the supplement of paper PMC8728848.

Common to all, as to experiment: glycan array binding signal (z-score within array); higher = stronger binding
Common to all, as to conditions: glycan notation: IUPAC condensed, linker removed

The target of experiment [1] is Fuc(a1-2)Gal(b1-3)GlcNAc(b1-2)Man(a1-3)[Fuc(a1-2)Gal(b1-3)GlcNAc(b1-2)Man(a1-6)]Man(b1-4)GlcNAc(b1-4)GlcNAc. The gist of the method: (§1)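 Negative Z-scores can be read as non-binding. The Z-score is calculated within each array and then averaged across arrays of one protein sequence at different concentrations or buffers and across linkers. Arrays, 3228 in all, were curated from the Consortium for Functional Glycomics database and kept only where the protein sequence was available.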

Experiment [2] addresses Fuc(a1-2)Gal(b1-3)GlcNAc(b1-3)[Fuc(a1-2)Gal(b1-3)GlcNAc(b1-6)]GalNAc. Summed up:
as §1

The target in experiment [3] is Fuc(a1-2)[Gal(a1-3)]Gal(b1-3)GalNAc. Summed up: as §1
Experiment [4] addresses Fuc(a1-2)[Gal(a1-3)]Gal(b1-4)[Fuc(a1-3)]GlcNAc(b1-3)GalNAc. The gist of the method:
as §1

The target of experiment [5] is Fuc(a1-2)[GalNAc(a1-3)]Gal(b1-4)GlcNAc(b1-2)Man(a1-3)[Fuc(a1-2)[GalNAc(a1-3)]Gal(b1-4)GlcNAc(b1-2)Man(a1-6)]Man(b1-4)GlcNAc(b1-4)[Fuc(a1-6)]GlcNAc. Summed up:
as §1

The target in experiment [6] is Fuc(a1-2)[GalNAc(a1-4)]Gal(b1-4)GlcNAc. The gist of the method:
as §1

Experiment [7] concerns the target Gal(a1-3)Gal(b1-3)GlcNAc(b1-6)GalNAc. Summed up:
as §1

Experiment [8] deals with Gal(a1-3)Gal(b1-4)Glc. Summed up: as §1
For experiment [9], the target named is Gal(a1-4)Gal(b1-3)GlcNAc(b1-2)Man(a1-3)[Gal(a1-4)Gal(b1-3)GlcNAc(b1-2)Man(a1-6)]Man(b1-4)GlcNAc(b1-4)GlcNAc. The gist of the method:
as §1

Experiment [10] deals with Gal(a1-4)Gal(b1-4)GlcNAc(b1-2)Man(a1-3)[Gal(a1-4)Gal(b1-4)GlcNAc(b1-2)Man(a1-6)]Man(b1-4)GlcNAc(b1-4)GlcNAc. Summed up: as §1
Experiment [11] deals with Gal(b1-3)GalNAc(b1-4)Gal(b1-4)Glc. Summed up:
as §1

For experiment [12], the target named is Gal(b1-3)GlcNAc(b1-3)Gal(b1-4)GlcNAc(b1-2)Man(a1-3)[Gal(b1-3)GlcNAc(b1-3)Gal(b1-4)GlcNAc(b1-2)Man(a1-6)]Man(b1-4)GlcNAc(b1-4)GlcNAc. The gist of the method:
as §1

Experiment [13] deals with Gal(b1-3)[Fuc(a1-4)]GlcNAc(b1-2)Man(a1-3)[Gal(b1-3)[Fuc(a1-4)]GlcNAc(b1-2)Man(a1-6)]Man(b1-4)GlcNAc(b1-4)[Fuc(a1-6)]GlcNAc. The gist of the method: as §1
Experiment [14] has as its target Gal(b1-3)[Fuc(a1-4)]GlcNAc(b1-6)GalNAc. The gist of the method:
as §1

In experiment [15] the target is Gal(b1-4)GlcNAc(b1-2)Man(a1-3)[GlcNAc(b1-4)][Gal(b1-4)GlcNAc(b1-2)Man(a1-6)]Man(b1-4)GlcNAc(b1-4)GlcNAc. The gist of the method: as §1
In experiment [16] the target is Gal(b1-4)GlcNAc(b1-3)Gal(b1-4)GlcNAc(b1-2)Man(a1-3)[Gal(b1-4)GlcNAc(b1-3)Gal(b1-4)GlcNAc(b1-2)Man(a1-6)]Man(b1-4)GlcNAc(b1-4)GlcNAc. The gist of the method:
as §1

The target of experiment [17] is Gal(b1-4)GlcNAc(b1-3)Gal(b1-4)GlcNAc(b1-2)[Gal(b1-4)GlcNAc(b1-3)Gal(b1-4)GlcNAc(b1-6)]Man(a1-6)[Gal(b1-4)GlcNAc(b1-3)Gal(b1-4)GlcNAc(b1-2)Man(a1-3)]Man(b1-4)GlcNAc(b1-4)GlcNAc. Summed up: as §1
Experiment [18] has as its target Gal(b1-4)GlcNAc(b1-3)Gal(b1-4)GlcNAc(b1-2)[Gal(b1-4)GlcNAc(b1-3)Gal(b1-4)GlcNAc(b1-6)]Man(a1-6)[Gal(b1-4)GlcNAc(b1-3)Gal(b1-4)GlcNAc(b1-2)Man(a1-3)]Man(b1-4)GlcNAc(b1-4)[Fuc(a1-6)]GlcNAc. Summed up: as §1
The target in experiment [19] is Gal(b1-4)GlcNAc(b1-3)Gal(b1-4)GlcNAc(b1-3)Gal(b1-4)GlcNAc(b1-3)Gal(b1-4)GlcNAc(b1-2)Man(a1-3)[Gal(b1-4)GlcNAc(b1-3)Gal(b1-4)GlcNAc(b1-3)Gal(b1-4)GlcNAc(b1-3)Gal(b1-4)GlcNAc(b1-2)Man(a1-6)]Man(b1-4)GlcNAc(b1-4)[Fuc(a1-6)]GlcNAc. The gist of the method: as §1
Experiment [20] addresses Gal(b1-4)GlcNAc(b1-3)Gal(b1-4)GlcNAc(b1-3)Gal(b1-4)GlcNAc(b1-3)Gal(b1-4)GlcNAc(b1-2)[Gal(b1-4)GlcNAc(b1-3)Gal(b1-4)GlcNAc(b1-3)Gal(b1-4)GlcNAc(b1-3)Gal(b1-4)GlcNAc(b1-6)]Man(a1-6)[Gal(b1-4)GlcNAc(b1-3)Gal(b1-4)GlcNAc(b1-3)Gal(b1-4)GlcNAc(b1-3)Gal(b1-4)GlcNAc(b1-2)Man(a1-3)]Man(b1-4)GlcNAc(b1-4)[Fuc(a1-6)]GlcNAc. The gist of the method: as §1
Experiment [21] concerns the target Gal(b1-4)GlcNAc(b1-3)Gal(b1-4)GlcNAc(b1-3)Gal(b1-4)GlcNAc(b1-3)Gal(b1-4)GlcNAc(b1-3)Gal(b1-4)GlcNAc(b1-2)[Gal(b1-4)GlcNAc(b1-3)Gal(b1-4)GlcNAc(b1-3)Gal(b1-4)GlcNAc(b1-3)Gal(b1-4)GlcNAc(b1-3)Gal(b1-4)GlcNAc(b1-6)]Man(a1-6)[Gal(b1-4)GlcNAc(b1-3)Gal(b1-4)GlcNAc(b1-3)Gal(b1-4)GlcNAc(b1-3)Gal(b1-4)GlcNAc(b1-3)Gal(b1-4)GlcNAc(b1-2)Man(a1-3)]Man(b1-4)GlcNAc(b1-4)[Fuc(a1-6)]GlcNAc. The gist of the method: as §1

The target of experiment [22] is Gal(b1-4)GlcNAc(b1-3)Gal(b1-4)GlcNAc(b1-3)[Gal(b1-4)GlcNAc(b1-3)Gal(b1-4)GlcNAc(b1-6)]GalNAc. Summed up: as §1
In experiment [23] the target is Gal(b1-4)GlcNAc(b1-3)Gal(b1-4)GlcNAc(b1-6)[Gal(b1-3)]GalNAc. Summed up:
as §1

About 410 targets per protein were measured; listed, in parts, are those with the strongest signals and a random draw of the rest.

B1: GS14009A-pdi-495-27-495 (Parabacteroides distasonis) (protein)
chain: FEEVNTDPDSPTDVPTTNLLAYSLYYTSYRLYDRWFAMDEPMTFCGYASKMTYIDESRYNFRTGVQDTNWEYLYRILNNLKDIEKRATFNETPNMLNVSKVMQVHLMQVATDRWRDVPYTDAAKMTDGILQPKYDKQEDIYPGLLATLKEAADGFADGGSDDLGEGDLLFGGDIEKWQRYCNSMRLRLAMRISEVSPALAKETVEEVMGNPTKYPIMESNDDNAFFWWIGTDPNYYEPMADGYRTRKTEYCAADVIVDHMNTREDPRRSSYFQPTKESVEAGEPKYVGYTIGAKANAVASKYSIWGARFFTDLAGFSPYMRVAEPWFCVAEASMLGWNTGISAEDAYNKAVTYSMEENSVSAEDIADYLANAGKFTNDKKQIYYEEWVAMFKQGMEGWSLYRRTGVPDNLYPAPGRPANYSNHNVPPFRSPYPDKERNLNNANCAPFDAEVVDNLWGKQMWWDTRTGVH
As for B1, the “glycan array binding signal (z-score)” value was 2.57 in experiment [1]; -0.336 in experiment [2]; 0.023 in experiment [3]; -0.109 in experiment [4]; 2.8 in experiment [5]; -0.532 in experiment [6]. Further, the “glycan array binding signal (z-score)” value is -0.003 in experiment [7]; -0.017 in [8]; 2.33 in [9]; 2.23 in experiment [10]; 0.001 in experiment [11]; 4.58 in [12]. Moreover, the “glycan array binding signal (z-score)” value in experiment [13] worked out at 1.2; in experiment [14] it was 0.634; in experiment [15], 15.2; in [16], 0.299; in experiment [17], 10.6; in experiment [18], 0.552. Moreover, the “glycan array binding signal (z-score)” value in experiment [19] was 0.445; in [20], 7.28; in [21], 3.33; in experiment [22], 0.573; in experiment [23], -0.044.
